We go through eight compounds from PubChem BioAssay (Tox21).

Assay [1] concerns the target Peroxisome proliferator-activated receptor delta (Homo sapiens) (UniProt Q03181). Nature of the assay: qHTS assay to identify small molecule agonists of the peroxisome proliferator-activated receptor delta (PPARd) signaling pathway (AID 743212; calls by dose curve; note: % is set by controls: 0 for no effect and ±100 for the full control effect). Put shortly:
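Read-out: beta-lactamase FRET fluorescence after 2 h room-temperature incubation with LiveBLAzer B/G substrate. Cells were HEK293H carrying a UAS-bla reporter for PPARd, treated at 37 C with DMSO-dissolved compounds.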

Assay [2] in a line: qHTS assay to identify small molecule antagonists of the peroxisome proliferator-activated receptor delta (PPARd) signaling pathway - cell viability counter screen (AID 743213). Note: % is set by controls: 0 for no effect and ±100 for the full control effect; nearly all actives have a fitted effect of over 50% in size. Put shortly: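 HEK293H PPARd UAS-bla cells, 5 h pre-incubation, compound + L165041 300 nM final, 17 h 37 C; B/G FRET substrate 2 h RT; then CellTiter-Glo 30 min RT, luminescence.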
The target in assay [3] is Peroxisome proliferator-activated receptor delta (Homo sapiens) (UniProt Q03181). Put plainly: qHTS assay to identify small molecule antagonists of the peroxisome proliferator-activated receptor delta (PPARd) signaling pathway (AID 743215; active = well fitted inhibition curve with a large enough effect in the signal ratio in the repeat runs, not every such curve was filed as active; the % refers to the signal ratio;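 note: cells stimulated with agonist L165041 at 300 nM final during compound exposure; series mostly up to about 62 µM; % is set by controls: 0 for no effect and ±100 for the full control effect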). Summed up: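 Agonist L165041 (300 nM final) added with compound to PPARd-bla HEK293H UAS-bla reporter cells; 17 h incubation at 37 C. Read-out: LiveBLAzer FRET substrate, 2 h at room temperature, fluorescence intensity.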

A short description of assay [4]: qHTS assay to identify small molecule agonists of the farnesoid-X-receptor (FXR) signaling pathway - cell viability counter screen (AID 743218). Note: % is set by controls: 0 for no effect and ±100 for the full control effect; nearly all actives have a fitted effect of over 45% in size. Summed up: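 Viability counter screen in the same wells: CellTiter-Glo luminescence, 30 min room-temperature incubation, measured after the beta-lactamase read. Cells were GeneBLAzer FXR-UAS-bla HEK 293T, compound-treated 16 h at 37C.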

A short description of assay [5]: qHTS assay to identify small molecule antagonists of the farnesoid-X-receptor (FXR) signaling pathway - cell viability counter screen (AID 743221; active = well fitted cell-killing curve with a large enough effect in the repeat runs, not every such curve was filed as active; note: nearly all actives have a fitted effect of over 50% in size; note: potency is the fitted concentration of half-maximal effect). Summed up:
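Quantitative HTS of the Tox21 10K library run in parallel with the beta-lactamase reporter read. HEK 293T cells carrying a UAS-driven bla reporter got compound and 50 uM CDCA (final) for 16 h; ATP-based luminescence followed.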

Assay [6] has as its target Vitamin D3 receptor (Homo sapiens) (UniProt P11473). Nature of the assay: qHTS assay to identify small molecule agonists of the vitamin D receptor (VDR) signaling pathway (AID 743222; calls by dose curve; note: % is set by controls: 0 for no effect and ±100 for the full control effect). Summed up:
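Agonist mode, beta-lactamase reporter: fluorescence from LiveBLAzer B/G FRET substrate (2 h, room temperature) read after 16 h compound treatment at 37 C of VDR-bla cells, which were pre-incubated 4 h after seeding.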

Assay [7] has the same target. Put plainly: qHTS assay to identify small molecule antagonists of the vitamin D receptor (VDR) signaling pathway (AID 743223; active = well fitted inhibition curve with a large enough effect in the signal ratio in the repeat runs, not every such curve was filed as active; the % refers to the signal ratio; note: % is set by controls: 0 for no effect and ±100 for the full control effect). Summed up:
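Fluorescence from LiveBLAzer B/G FRET substrate, read after 2 h at room temperature, reflects beta-lactamase reporter activity in VDR-bla cells treated 16 h at 37C with compounds and agonist 1alpha,25-dihydroxyvitamin D3 (3 nM final).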

Assay [8] can be described thus: qHTS assay to identify small molecule agonists of the vitamin D receptor (VDR) signaling pathway - cell viability counter screen (AID 743224). Note: series mostly up to about 63 µM; % is set by controls: 0 for no effect and ±100 for the full control effect; nearly all actives have a fitted effect of over 50% in size. Put shortly: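 Counter screen run in the same wells as the VDR-bla reporter assay: CellTiter-Glo luminescence, 30 min at room temperature, after 16 h compound treatment at 37C of cells pre-plated for 4 h.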
A short description of assay [9]: qHTS assay to identify small molecule antagonists of the vitamin D receptor (VDR) signaling pathway - cell viability counter screen (AID 743225). Note: % is set by controls: 0 for no effect and ±100 for the full control effect; nearly all actives have a fitted effect of over 50% in size. Summed up: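 Cells (VDR-UAS-bla HEK 293T) are plated, rested 4 h at 37C, dosed with compound and 3 nM final 1-alpha,25-dihydroxy vitamin D3, and incubated 16 h. Viability is taken from CellTiter-Glo luminescence in the reporter wells.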

Assay [10] in a line: qHTS assay to identify small molecule agonists of the NFkB signaling pathway - cell viability counter screen (AID 1159515; calls by dose curve; note: series mostly up to about 61 µM; % is set by controls: 0 for no effect and ±100 for the full control effect; nearly all actives have a fitted effect of over 55% in size). Summed up:
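Read by CellTiter-Glo luminescence (30 min, room temperature) in the wells also used for the beta-lactamase FRET read. ME-180 NFkB-bla cells at 2,000 per well were plated overnight, then exposed to compound for 5 hr at 37 C.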

The nature of assay [11]: qHTS assay to identify small molecule agonists of the endoplasmic reticulum stress response signaling pathway (AID 1159516; active = well fitted activation curve with a large enough effect in the signal ratio in the repeat runs, not every such curve was filed as active; the % refers to the signal ratio; note: % is set by controls: 0 for no effect and ±100 for the full control effect). Summed up:
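Ratiometric FRET readout (405 nm excitation; 460 and 530 nm emission) of a beta-lactamase gene driven by the ER stress response element, after 2 hr substrate loading. HeLa ESRE-bla cells were seeded overnight and treated with compounds for only 5 hr at 37 C.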

Assay [12] is described as follows: qHTS assay to identify small molecule agonists of the endoplasmic reticulum stress response signaling pathway - cell viability counter screen (AID 1159517; calls by dose curve). Put shortly: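 Steps: seed 1,500 ESRE-bla HeLa cells per well; incubate overnight at 37 C, 5% CO2; add compounds in DMSO for 5 hr; run FRET substrate 2 hr RT; add CellTiter-Glo, wait 30 min, read luminescence.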

Assay [13] is described as follows: qHTS assay to identify small molecule antagonists of the retinoid-related orphan receptor gamma (ROR-gamma) signaling pathway - cell viability counter screen (AID 1159520). Note: nearly all actives have a fitted effect of over 50% in size. Note: potency is the fitted concentration of half-maximal effect. Summed up:
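Tet-on ROR gamma CHO cells were given compounds for 2 hr, then doxycycline hyclate at 1 uM final, and incubated 16 hr at 37 C. Viability was measured as ATP content by CellTiter-Glo luminescence.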

For assay [14], the target named is Nuclear receptor ROR-gamma (Homo sapiens) (UniProt P51449). Nature of the assay: qHTS assay to identify small molecule antagonists of the retinoid-related orphan receptor gamma (ROR-gamma) signaling pathway (AID 1159521; note: nearly all actives have a fitted effect of over 50% in size; note: potency is the fitted concentration of half-maximal effect). Put shortly:
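RORγ antagonism is scored from reduced reporter luminescence in Tet-on CHO cells. Induction used 1 uM final doxycycline hyclate for 16 h at 37 C, following a 2 h compound exposure.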

Assay [15] is described as follows: qHTS assay to identify small molecule agonists of the AP-1 signaling pathway - cell viability counter screen (AID 1159525; calls by dose curve; note: nearly all actives have a fitted effect of over 55% in size; note: potency is the fitted concentration of half-maximal effect). Summed up: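 Same-well cytotoxicity counter screen of the Tox21 10K library in ME-180 cells. The readout is ATP-dependent luminescence after 5 h compound treatment. Data are normalised to DMSO and tetra n-octyl ammonium bromide controls.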

Assay [16] can be described thus: qHTS assay to identify small molecule agonists of the AP-1 signaling pathway (AID 1159526; calls by dose curve; note: % is set by controls: 0 for no effect and ±100 for the full control effect).
A short description of assay [17]: qHTS assay to identify small molecule agonists of the RXR signaling pathway - cell viability counter screen (AID 1159529). Note: nearly all actives have a fitted effect of over 50% in size. Note: potency is the fitted concentration of half-maximal effect. Put shortly:
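Cell viability is measured by CellTiter-Glo luminescence, 30 min at room temperature, in wells already read for beta-lactamase. Engineered HEK 293T cells (RXR-alpha-UAS-bla) are dosed 16 hr at 37 C. Tetraoctyl ammonium bromide serves as positive control.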

Assay [18] concerns the target Retinoic acid receptor RXR-alpha (Homo sapiens) (UniProt P19793). Nature of the assay: qHTS assay to identify small molecule agonists of the RXR signaling pathway (AID 1159527; calls by dose curve; note: % is set by controls: 0 for no effect and ±100 for the full control effect; nearly all actives have a fitted effect of over 35% in size). Put shortly:
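qHTS of the Tox21 10K library in GeneBLAzer RXR-alpha HEK 293T cells carrying a beta-lactamase reporter […]; 16 hr treatment, 9-cis retinoic acid as agonist control, FRET read-out.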

For assay [19], the target named is Bile acid receptor (Homo sapiens) (UniProt Q96RI1). Nature of the assay: qHTS assay to identify small molecule antagonists of the farnesoid-X-receptor (FXR) signaling pathway (AID 743217; active = well fitted inhibition curve with a large enough effect in the signal ratio in the repeat runs, not every such curve was filed as active; the % refers to the signal ratio; note: % is set by controls: 0 for no effect and ±100 for the full control effect). Put shortly:
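Antagonist mode: chenodeoxycholic acid at 50 uM final stimulates a UAS-driven beta-lactamase reporter in HEK 293T FXR-bla cells during 16 h, 37C compound exposure. Read-out is FRET substrate fluorescence after 2 h at room temperature.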

Assay [20] has the same target. Put plainly: qHTS assay to identify small molecule agonists of the farnesoid-X-receptor (FXR) signaling pathway (AID 743220; active = well fitted activation curve with a large enough effect in the signal ratio in the repeat runs, not every such curve was filed as active; the % refers to the signal ratio; note: % is set by controls: 0 for no effect and ±100 for the full control effect). Summed up:
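FXR-UAS-bla HEK 293T cells carrying a UAS-driven beta-lactamase reporter were plated for 5 h at 37C/5% CO2, then exposed to DMSO-dissolved Tox21 10K compounds for 16 h at 37C. A LiveBLAzer B/G FRET substrate was loaded for 2 h at room temperature before fluorescence reading.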

Several values for one entry are separate records, joined by “and”; a condition that tells them apart may be missing. Equal entries are not always repeated. Inconclusive results are not listed. A number with no mark means an inactive call. Activity calls are given as the source filed them. Unless noted, calls come from the whole dose curve; as a rule, active = well fitted curve in the direction sought with a large enough effect in the repeat runs; inconclusive = weak or mixed curves; inactive = no such curve, though single readings can be large; an effect the other way counts as inactive or inconclusive.

Peroxisome proliferator-activated receptor delta (Homo sapiens), sequence (Q03181 whole entry, looked up): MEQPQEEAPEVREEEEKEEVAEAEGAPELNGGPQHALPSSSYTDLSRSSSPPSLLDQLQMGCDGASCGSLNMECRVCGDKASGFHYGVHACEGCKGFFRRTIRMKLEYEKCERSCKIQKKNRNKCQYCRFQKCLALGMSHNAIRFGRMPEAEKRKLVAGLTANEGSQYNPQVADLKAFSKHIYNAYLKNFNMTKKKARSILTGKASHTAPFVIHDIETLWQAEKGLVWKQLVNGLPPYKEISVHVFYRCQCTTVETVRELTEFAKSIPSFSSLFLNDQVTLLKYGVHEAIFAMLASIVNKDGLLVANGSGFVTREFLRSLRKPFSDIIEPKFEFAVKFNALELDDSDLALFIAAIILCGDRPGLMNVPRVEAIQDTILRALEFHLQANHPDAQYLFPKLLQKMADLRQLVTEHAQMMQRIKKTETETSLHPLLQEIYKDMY
Vitamin D3 receptor (Homo sapiens), sequence (P11473 whole entry, looked up): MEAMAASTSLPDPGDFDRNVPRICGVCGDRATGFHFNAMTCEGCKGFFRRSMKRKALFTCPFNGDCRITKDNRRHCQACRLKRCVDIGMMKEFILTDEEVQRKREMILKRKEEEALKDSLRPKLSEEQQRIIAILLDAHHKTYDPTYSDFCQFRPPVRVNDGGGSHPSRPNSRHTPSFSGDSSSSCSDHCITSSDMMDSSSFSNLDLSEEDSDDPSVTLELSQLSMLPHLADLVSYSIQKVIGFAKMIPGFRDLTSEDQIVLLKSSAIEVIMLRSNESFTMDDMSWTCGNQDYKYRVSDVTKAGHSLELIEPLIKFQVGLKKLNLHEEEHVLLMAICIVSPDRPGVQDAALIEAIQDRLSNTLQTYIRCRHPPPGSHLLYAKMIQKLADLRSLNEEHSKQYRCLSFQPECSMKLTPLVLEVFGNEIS
Bile acid receptor (Homo sapiens), sequence (Q96RI1 whole entry, looked up): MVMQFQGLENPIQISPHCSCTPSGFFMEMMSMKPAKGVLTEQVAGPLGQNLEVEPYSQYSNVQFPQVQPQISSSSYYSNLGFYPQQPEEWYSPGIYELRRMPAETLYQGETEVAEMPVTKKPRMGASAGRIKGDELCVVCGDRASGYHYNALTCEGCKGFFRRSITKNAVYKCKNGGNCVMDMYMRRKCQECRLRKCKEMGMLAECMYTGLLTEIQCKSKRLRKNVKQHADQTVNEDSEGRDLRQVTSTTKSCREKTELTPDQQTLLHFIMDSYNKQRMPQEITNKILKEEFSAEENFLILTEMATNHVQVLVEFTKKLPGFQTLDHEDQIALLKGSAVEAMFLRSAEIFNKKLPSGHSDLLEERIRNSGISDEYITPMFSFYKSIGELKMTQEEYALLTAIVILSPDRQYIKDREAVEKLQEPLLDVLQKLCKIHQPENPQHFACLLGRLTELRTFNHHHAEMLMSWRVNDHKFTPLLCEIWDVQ
Retinoic acid receptor RXR-alpha (Homo sapiens), sequence (P19793 whole entry, looked up): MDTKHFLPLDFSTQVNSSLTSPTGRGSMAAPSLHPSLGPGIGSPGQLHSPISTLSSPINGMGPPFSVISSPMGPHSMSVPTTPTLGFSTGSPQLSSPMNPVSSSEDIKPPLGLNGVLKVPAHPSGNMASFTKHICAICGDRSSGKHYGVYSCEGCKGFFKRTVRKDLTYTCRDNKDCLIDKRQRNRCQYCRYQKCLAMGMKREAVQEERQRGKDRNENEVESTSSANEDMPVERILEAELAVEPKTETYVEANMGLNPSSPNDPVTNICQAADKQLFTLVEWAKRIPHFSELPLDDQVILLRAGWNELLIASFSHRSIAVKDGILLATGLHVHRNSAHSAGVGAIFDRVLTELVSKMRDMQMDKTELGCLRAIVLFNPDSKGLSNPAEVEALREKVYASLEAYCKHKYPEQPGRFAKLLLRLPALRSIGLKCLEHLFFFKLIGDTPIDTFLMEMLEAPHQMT

As for `C=CC(=O)OCCCCCCCC`, the Potency result in assay [1], in assay [2], in [3], in assay [4], in assay [5] and in [6] was “inactive” in each case. Besides, the Potency entry in [7], in assay [8], in [9], in [10], in [12] and in [13] was “inactive” each time. The Potency entry in [14], in [15], in assay [16] and in assay [17] was “inactive” each time. In assay [11], the compound was classed as inactive.

For `CCC(C)(C)C(=O)O[C@H]1C[C@@H](C)C=C2C=C[C@H](C)[C@H](CC[C@@H]3C[C@@H](O)CC(=O)O3)[C@H]21`, the Potency entry in assay [2], in assay [4], in assay [6], in assay [8], in assay [9] and in [10] was “inactive” throughout. Moreover, the Potency entry in assay [12], in assay [15] and in assay [16] was “inactive” each time. Besides, the Potency in [5] is 11 µM (active); in assay [13] it was 9.44 µM (active); in [14], 3.86 µM (active) and 841 nM (active); in [17], 12 µM (active). Further, the compound was classed as inactive in [11].

As for `CCCNC(C)C(=O)Nc1ccccc1C` (configuration not stated), the Potency entry in [1], in [2], in assay [3], in [5], in assay [6] and in assay [7] was “inactive” in each case. Also, the Potency entry in assay [8], in assay [10], in assay [12], in assay [13], in assay [14] and in assay [15] was “inactive” throughout. The Potency result in assay [16] and in assay [17] was “inactive” throughout. For the same compound, the result in [11] was inactive.

`O`: the Potency result in assay [2], in [4], in assay [5], in [8], in [10] and in assay [12] was “inactive” throughout. The Potency result in assay [13], in [15], in [16], in assay [18] and in assay [17] was “inactive” throughout. Also, the result in assay [11] was inactive.

With `Cc1ccc(-c2cc(C(F)(F)F)nn2-c2ccc(S(N)(=O)=O)cc2)cc1`, the Potency result in assay [1], in [2], in [4], in assay [5], in assay [8] and in assay [10] was “inactive” each time. The Potency result in assay [12] is “inactive”. Further, the compound was called inactive in assay [11]. The Potency was 60.9 µM (active) and 54.5 µM (active) in assay [13]; 48.8 µM (active) and 54.9 µM (active) in [15]; 48.8 µM (active) and 21.9 µM (active) in assay [17].

Consider `Cc1occc(=O)c1OC(=O)C(C)C`, for which the Potency entry in assay [1], in [2], in assay [3], in assay [4], in assay [5] and in assay [6] was “inactive” each time. For the same compound, the Potency result in [8], in assay [9], in assay [10], in assay [12], in [13] and in assay [14] was “inactive” throughout. Besides, the Potency result in assay [15], in assay [16] and in [17] was “inactive” in each case. In addition, the outcome in assay [11] was inactive.

Regarding `NC(Cc1ccc(Cl)cc1)C(=O)O` (configuration not stated), the activation in assay [1] is 2.85% [at 0.55 µM]; in assay [20], 2.17% [at 0.55 µM]; in [6] it was 0.21% [at 0.554 µM]; in [11] it was 2.37% [at 0.628 µM]; in assay [16] it was -0.248% [at 0.29 µM]. Also, the viability change, negative = cytotoxic in assay [2] is 1.71% [at 0.575 µM]; in assay [4] it was 0.639% [at 0.55 µM]; in assay [15], -2.41% [at 0.29 µM]. Further, the ratio activity, negative = inhibition in assay [3] was 5.74% [at 0.575 µM]. Moreover, the results for the activity change, negative = inhibition in assay [19], in [7] and in assay [14] were 10.5% [at 0.55 µM], -2.76% [at 0.628 µM] and 14.9% [at 0.35 µM], respectively. In addition, the activity change, negative = cytotoxicity is 5.76% [at 0.55 µM] in assay [5], 2.72% [at 0.55 µM] in [8], 3.91% [at 0.628 µM] in assay [12] and 5.89% [at 0.29 µM] in assay [17]. For the same compound, in assay [10], the activity, negative = cytotoxic was 8.56% [at 0.628 µM]. For the same compound, the activity, negative = cytotoxicity in assay [13] was 3.35% [at 0.349 µM].

Turning to `CN1C(=O)c2ccc([N+](=O)[O-])cc2C1=O`, the Potency result in assay [1], in assay [2], in assay [3], in assay [19], in [4] and in [20] was “inactive” in each case. The Potency result in [5], in [6], in [7], in assay [8], in assay [9] and in assay [10] was “inactive” in each case. For the same compound, the Potency entry in assay [12], in [13], in assay [14], in assay [15], in [16] and in assay [17] was “inactive” in each case. In [11], the compound was called inactive.
